Holding throughout (test): NCI-60 one-dose screen, 48 h (100 = growth as untreated, 0 = no growth, -100 = all killed)
What all share (settings): 10 µM unless noted

In assay [1] the test system is NCI-H23 lung.
The subject of assay [2] is NCI-H226 lung.
Assay [3] deals with NCI-H322M lung.
Assay [4] concerns HOP-62 NSCLC.
Assay [5] concerns NCI-H460 lung.
The test system of assay [6] is HOP-92 NSCLC.
In assay [7] the test system is NCI-H522 lung.
The subject of assay [8] is A549/ATCC NSCLC.
The subject of assay [9] is 786-0 renal.
Assay [10] concerns COLO 205 colon.

The panel holds about 83,000 compounds, 20% with a hit somewhere; the sample as a whole holds those more often.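 The test compound was applied at a single concentration to cells in 96-well plates for 48 hours, and percent growth was recorded.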 Unmarked numbers belong to inactive results. Activity calls are given as the source filed them. Rule for the calls: active = growth percent below 10; inactive = the rest.

`CC1(C)CC[C@]23CC[C@]4(C)[C@H](CC[C@@H]5[C@@]6(C)CC[C@H](NCO)C(C)(C)[C@@H]6CC[C@]54C)[C@H]2[C@H]1OC3`: the growth is 55.7% in assay [1]; 97.2% in assay [2]; 84.2% in assay [3]; 79.8% in [4]; -41.1% (active) in assay [5]; 40.1% in assay [6]. The growth is 101% in assay [7], 60.5% in assay [8], 64.3% in assay [9] and -48.5% (active) in [10].
Take `O=C(NCCNc1cc(-c2cn(-c3ccccc3)nc2-c2cccc(O)c2)ccn1)Nc1cc(C(F)(F)F)cc(C(F)(F)F)c1`: the growth is 98.1% in assay [1]; 85% in assay [2]; 86.5% in assay [3]; 95% in [4]; 102% in assay [5]; 89.6% in assay [6]. For the same compound, the growth in assay [7] is 92.2%; in assay [8] it was 96.5%; in assay [9], 99%; in assay [10], 107%.
Regarding `Cc1csc(/N=C(N)/N=C(\N)c2cccc(C#N)c2)n1`, the growth in [1] was 84.5%; in [2], 86.5%; in assay [3], 96.6%; in assay [4], 64.6%; in [5], 64.8%; in assay [6] it was 27%. Also, the growth in assay [7] is 79.6%; in assay [8], 71.9%; in [9], 87.8%; in [10], 76.1%.
`CN1CCN(c2ccc(Nc3nc(NCCCNS(=O)(=O)c4ccc(F)cc4)c4sccc4n3)cc2)CC1`: the growth in assay [1] is 87%; in assay [2], 99.4%; in assay [3], 87.6%; in [4] it was 91.5%; in [5], 72%; in assay [6] it was 37.8%. Moreover, the growth in [7] is 71%; in [8], 77.9%; in [9] it was 3.97% (active); in assay [10], 50.5%.
`CCC(=C(c1ccc(OCCN2CCCCCC2)cc1)c1ccc(OCCN2CCCCCC2)cc1)c1ccc(Cl)cc1`: the growth was 19.4% in [1]; 52.1% in assay [2]; 18% in [3]; 58.2% in [4]; -39.7% (active) in assay [5]; 32.3% in assay [6]. The growth in assay [7] was -5.58% (active); in assay [8] it was -21.3% (active); in [9] it was -81.1% (active); in assay [10] it was -57.7% (active).
For `NS(=O)(=O)c1ccc(Nc2nc(N/N=C/C=C/c3ccccc3)nc(Nc3ccccc3)n2)cc1`, the growth in [1] is 40.1%; in assay [2], 58.6%; in [3], 56.8%; in [4], 56.2%; in [5] it was 6.23% (active); in [6], 83.9%. In addition, the growth in assay [7] was 66.4%; in assay [8], 69.3%; in assay [9], 37.6%; in [10], 55.3%.
As for `C/C(=N/N)c1nnn(-c2ccc(Br)cc2)c1C`, the growth was 99.6% in [1]; 91.5% in [2]; 95.7% in [3]; 93.7% in [4]; 102% in assay [5]; 93.4% in [6]. For the same compound, the growth is 91.5% in assay [7], 99.4% in [8], 103% in assay [9] and 115% in assay [10].
With `C[C@H](Nc1ncnc2ccc(-c3cnc(Cl)c(NS(C)(=O)=O)c3)cc12)c1ccccc1`, the growth in assay [1] was -5.76% (active); in assay [2], 1.56% (active); in assay [3], -31.1% (active); in assay [4], -16.3% (active); in assay [5], 4.11% (active); in assay [6], -11.7% (active). For the same compound, the growth was -48.8% (active) in [7], -49.8% (active) in [8], -6.23% (active) in [9] and -93.2% (active) in [10].
For `CCc1cc(OC(=O)N2CCN(CCC(C)(COC(C)(C)C)COC(C)(C)C)CC2)ccc1Nc1cc(-c2ccc(-n3cccn3)cc2)[nH]n1`, the growth was 83.9% in assay [1]; 67.1% in assay [2]; 101% in assay [3]; 91.7% in assay [4]; 74.4% in [5]; 73.1% in assay [6]. For the same compound, the growth was 80.7% in [7], 81.1% in assay [8], 85.8% in [9] and 80.8% in assay [10].
`Cc1ccccc1Nc1nc(SC(C)C)nc(-c2ccccc2)c1C#N`: the growth in assay [1] is 31.7%; in assay [2], 81.1%; in assay [3] it was 70%; in assay [4], 37%; in [5], 45.5%; in assay [6], 64.5%. Moreover, the growth is 73% in assay [7], 102% in assay [8], 10.6% in [9] and 119% in assay [10].
On to `O=C1C(SCc2ccccc2)=C(Cl)CN1c1ccc(Cl)cc1`, for which the growth in assay [1] is 80.5%; in [2] it was 99%; in [3], 98.2%; in assay [4], 109%; in assay [5] it was 106%; in assay [6], 104%. Moreover, the growth in [7] was -59.6% (active); in [8], 101%; in assay [9], 103%; in assay [10], 119%.
For the compound `Fc1ccc(-c2cn3c(-c4c[nH]c5ccc(Br)cc45)csc3n2)cc1`, the growth is 30.4% in assay [1]; 59.8% in assay [2]; 81.4% in [3]; 34.8% in [4]; 52.9% in assay [5]; 22.2% in [6]. Moreover, the growth in [7] is 85.1%; in [8], 78.6%; in assay [9], 97.2%; in assay [10], 76.9%.
`O=C(Nc1cc(C(F)(F)F)cc(C(F)(F)F)c1)Nc1ccc2oc(=O)ccc2c1`: the growth was -0.22% (active) in assay [1]; 18.8% in [2]; 13.4% in [3]; 23.9% in assay [4]; 6.36% (active) in assay [5]; -26.2% (active) in [6]. Further, the growth in assay [7] was -13.5% (active); in assay [8] it was 15.2%; in assay [9], 10.6%; in [10], -12.3% (active).
With `CCCCN1C(=O)/C(=c2\sc3n(c2=O)C2C(NN=3)N(CC)C(=O)N2CC)c2cccc(C)c21` (stereo not given), the growth is 49.7% in assay [1]; 36.6% in assay [2]; 52.7% in [3]; 46.8% in assay [4]; 18.8% in assay [5]; 71.1% in assay [6]. For the same compound, the growth in assay [7] is 39.4%; in assay [8] it was 57.1%; in [9] it was 63.3%; in assay [10], 24.6%.

Values taken from PubChem BioAssay (NCI).
